Test results taken from a collection of fitness landscapes (doi:10.1016/j.celrep.2020.107928).
Over roughly 81,000 sequences, “one-hybrid fitness for binding parS DNA” has its median near -0.17; the highest 2% begin near 0.51. The list comes from a sample in which the highest values are over-represented; it also holds similar and randomly drawn sequences.

B1: Caulobacter ParB omega fusion; a variant is named by its letters at X, in order, B8GW30 (parent)
chain: MESVVVGEPGMSEGRRGLGRGLSALLGEVDAAPAQAPGEQLGGSREAPIEILQRNPDQPRRTFREEDLEDLSNSIREKGVLQPILVRPSPDTAGEYQIVAGERAWRAAQRAGLKTVPIMVRELDDLAVLEIGIIENVQRADLNVLEEALSYKVLMEKFERTQENIAQTIGKSXSHVANXMRLLXLPDEVQSYLVSGELTAXHARAIAAAADPVALAKQIIEGGLSVRETEALARKAPNLSAGKSKGGRPPRVKDTDTQALESDLSSVLGLDVSIDHRGSTGTLTITYATLEQLDDLCNRLTRGI

Variants of: B1
Assay: one-hybrid fitness for binding parS DNA (scaled: cognate 1, non-cognate 0); higher = stronger binding
Conditions: with parS DNA site
Outline: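 Fitness is the rescaled log change in variant-to-wild-type read ratio, measured by Illumina sequencing of plasmids before and after bacterial one-hybrid selection. The scale puts cognate at 1 and non-cognate at 0. Selection of Caulobacter ParB libraries, four specificity codons randomised, took place in E. coli USO with a HIS3 reporter, site 19 bp from the promoter, over 48 hours at 37°C on M9-minus-histidine with 0.1 mM IPTG and 5 mM 3-AT.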

| Variant | one-hybrid fitness for binding parS DNA |
| --- | --- |
| GTSR | ≤ 0.2 |
| ARHM | ≤ 0.2 |
| EPPR | ≤ 0.2 |
| HSQW | ≤ 0.2 |
| LRNA | ≤ 0.2 |
| RARE | ≤ 0.2 |
| HIDW | ≤ 0.2 |
| TFRF | ≤ 0.2 |
| GVCA | ≤ 0.2 |
| RSPS | 0.541 |
| RSIS | 0.887 |
| RSPP | ≤ 0.2 |
| RSIP | ≤ 0.2 |
| RSYS | 1.01 |
| RPIS | ≤ 0.2 |
| RCIS | 1.01 |
| RSYH | ≤ 0.2 |
| RSID | ≤ 0.2 |
| RSPN | ≤ 0.2 |
| RSYP | ≤ 0.2 |
| RCIP | 0.228 |
| TPAQ | ≤ 0.2 |
| CKSG | ≤ 0.2 |
| LRFF | ≤ 0.2 |

| Variant | one-hybrid fitness for binding parS DNA |
| --- | --- |
| RCPH | ≤ 0.2 |
| RPPS | ≤ 0.2 |
| RCPS | 0.88 |
| WVLG | ≤ 0.2 |
| AQAH | ≤ 0.2 |
| QPQI | ≤ 0.2 |
| RNRC | 0.893 |
| RNYC | 0.719 |
| RNRD | ≤ 0.2 |
| RNLR | ≤ 0.2 |
| RNYN | 0.235 |
| RNPC | 0.358 |
| RNYD | ≤ 0.2 |
| RNLC | 0.736 |
| RNIP | ≤ 0.2 |
| RNRH | ≤ 0.2 |
| RNLK | ≤ 0.2 |
| RNIC | 0.523 |
| VAHC | ≤ 0.2 |
| TAIS | ≤ 0.2 |
| PGSI | ≤ 0.2 |
| MKSG | ≤ 0.2 |
| AHRN | ≤ 0.2 |
| SQMR | ≤ 0.2 |

| Variant | one-hybrid fitness for binding parS DNA |
| --- | --- |
| IRKE | ≤ 0.2 |
| RNGF | ≤ 0.2 |
| RNSR | ≤ 0.2 |
| RNGK | ≤ 0.2 |
| RNSC | 0.848 |
| RNHY | 0.361 |
| RNSF | ≤ 0.2 |
| RNGC | 0.769 |
| RNCY | 0.235 |
| RNHQ | ≤ 0.2 |
| RNCC | 0.704 |
| RNHC | 0.798 |
| RNCR | ≤ 0.2 |
| QDYV | ≤ 0.2 |
| VSHT | ≤ 0.2 |
| KTMS | ≤ 0.2 |
| EVAF | ≤ 0.2 |
| RNQN | 0.284 |
| RNWR | ≤ 0.2 |
| RNQC | 0.82 |
| DNWC | ≤ 0.2 |
| RNQD | ≤ 0.2 |
| RNWC | 0.569 |
| TLDS | ≤ 0.2 |

| Variant | one-hybrid fitness for binding parS DNA |
| --- | --- |
| ARHI | ≤ 0.2 |
| RLKR | ≤ 0.2 |
| RLVD | ≤ 0.2 |
| RLVP | ≤ 0.2 |
| RLKK | ≤ 0.2 |
| RLKT | 0.799 |
| RLVT | 0.844 |
| PSIF | ≤ 0.2 |
| TTMY | ≤ 0.2 |
| IRGH | ≤ 0.2 |
| RNNY | 0.434 |
| RNDT | 0.562 |
| RNNT | 0.785 |
| RNNE | ≤ 0.2 |
| RNDF | ≤ 0.2 |
| RNET | 0.498 |
| PRSW | ≤ 0.2 |
| AEDR | ≤ 0.2 |
| SKLC | ≤ 0.2 |
| NKAA | ≤ 0.2 |
| RKAA | 0.62 |
| RKFA | 0.549 |
| DKAA | ≤ 0.2 |
| HLVN | ≤ 0.2 |

| Variant | one-hybrid fitness for binding parS DNA |
| --- | --- |
| EADC | ≤ 0.2 |
| RFLC | 0.85 |
| RFWR | ≤ 0.2 |
| RFWC | 0.697 |
| RFRP | ≤ 0.2 |
| DFLC | ≤ 0.2 |
| DFRC | ≤ 0.2 |
| NFLC | ≤ 0.2 |
| RFQY | 0.462 |
| RFRC | 0.969 |
| RFQC | 0.925 |
| DFQC | ≤ 0.2 |
| RFWF | ≤ 0.2 |
| SDQF | ≤ 0.2 |
| ENRG | ≤ 0.2 |
| CYNT | ≤ 0.2 |
| LSAC | ≤ 0.2 |
| TCKK | ≤ 0.2 |
| CTYA | ≤ 0.2 |
| TRDK | ≤ 0.2 |
| RFSD | ≤ 0.2 |
| RFHC | 0.925 |
| DFSC | ≤ 0.2 |
| RFYN | 0.357 |

| Variant | one-hybrid fitness for binding parS DNA |
| --- | --- |
| RFCC | 0.87 |
| DFYC | ≤ 0.2 |
| RFCD | ≤ 0.2 |
| NFCC | ≤ 0.2 |
| NFHC | ≤ 0.2 |
| DFHC | ≤ 0.2 |
| RFSC | 0.935 |
| RFYC | 0.867 |
| WVLH | ≤ 0.2 |
| GNCC | ≤ 0.2 |
| TRHF | ≤ 0.2 |
| VVNG | ≤ 0.2 |
| TLTV | ≤ 0.2 |
| PSGP | ≤ 0.2 |
| WTLF | ≤ 0.2 |
| RFVS | 0.892 |
| RFKH | 0.252 |
| RFVH | ≤ 0.2 |
| RFKN | 0.441 |
| RFVD | ≤ 0.2 |
| RFKS | 0.9 |
| VTDM | ≤ 0.2 |
| VYTF | ≤ 0.2 |
| PGDI | ≤ 0.2 |

| Variant | one-hybrid fitness for binding parS DNA |
| --- | --- |
| KILR | ≤ 0.2 |
| RKAP | ≤ 0.2 |
| RKAD | ≤ 0.2 |
| RKFP | ≤ 0.2 |
| RKAS | 0.832 |
| RKFS | 0.927 |
| RKFN | 0.295 |
| QHMA | ≤ 0.2 |
| SVPY | ≤ 0.2 |
| WRWT | ≤ 0.2 |
| FLPQ | ≤ 0.2 |
| WSPS | ≤ 0.2 |
| QVPW | ≤ 0.2 |
| RLFD | ≤ 0.2 |
| RLAP | ≤ 0.2 |
| RLAH | ≤ 0.2 |
| RLFS | 1.03 |
| RLAS | 1 |
| RLFN | 0.395 |
| HRSG | 0.277 |
| QDER | ≤ 0.2 |
| QMYS | ≤ 0.2 |
| YWTY | ≤ 0.2 |
| IAWK | ≤ 0.2 |

| Variant | one-hybrid fitness for binding parS DNA |
| --- | --- |
| PACN | ≤ 0.2 |
| RQKQ | ≤ 0.2 |
| RQVP | ≤ 0.2 |
| RQKT | 0.819 |
| RQKF | 0.328 |
| RQVT | 0.678 |
| RQVH | ≤ 0.2 |
| FSNE | ≤ 0.2 |
| TTGM | ≤ 0.2 |
| ILAP | ≤ 0.2 |
| ELIG | ≤ 0.2 |
| HFGL | ≤ 0.2 |
| DNSG | ≤ 0.2 |
| DNPA | ≤ 0.2 |
| RHPT | 0.336 |
| REIT | ≤ 0.2 |
| RHIH | ≤ 0.2 |
| RCIT | 0.78 |
| RSIT | 0.628 |
| RPIT | ≤ 0.2 |
| RGIT | 0.278 |
| RHIT | 0.581 |
| RSPT | 0.372 |
| YPCV | ≤ 0.2 |

| Variant | one-hybrid fitness for binding parS DNA |
| --- | --- |
| ALRC | ≤ 0.2 |
| TRWA | ≤ 0.2 |
| AHIG | ≤ 0.2 |
| RVQK | ≤ 0.2 |
| RVSD | ≤ 0.2 |
| RVGC | 0.934 |
| RVGF | 0.254 |
| RVQC | 0.983 |
| RVSC | 0.977 |
| RVWY | 0.49 |
| RVQM | 0.278 |
| RVSH | ≤ 0.2 |
| RVWM | 0.344 |
| RVWC | 0.963 |
| RVGM | 0.306 |
| PWHI | ≤ 0.2 |
| EAGG | ≤ 0.2 |
| TACV | ≤ 0.2 |
| YPGR | ≤ 0.2 |
| TVMC | ≤ 0.2 |
| GENW | ≤ 0.2 |
| CIYR | ≤ 0.2 |
| METI | ≤ 0.2 |
| RVRC | 0.851 |

| Variant | one-hybrid fitness for binding parS DNA |
| --- | --- |
| RVCC | 0.966 |
| RVLK | ≤ 0.2 |
| RVCP | ≤ 0.2 |
| RVYM | 0.314 |
| RVYQ | ≤ 0.2 |
| RVLF | 0.259 |
| RVCN | 0.438 |
| RVRP | ≤ 0.2 |
| RVYC | 0.991 |
| RVLC | 0.958 |
| RVRH | 0.203 |
| MFWG | ≤ 0.2 |
| QASK | ≤ 0.2 |
| RCDK | ≤ 0.2 |
| QSQF | ≤ 0.2 |
| PAVG | ≤ 0.2 |
| THLD | ≤ 0.2 |
| KYFM | ≤ 0.2 |
| RVHY | 0.481 |
| RVHC | 0.965 |
| RVHM | 0.314 |
| LVSM | ≤ 0.2 |
| LKVQ | ≤ 0.2 |
| LEMF | ≤ 0.2 |

| Variant | one-hybrid fitness for binding parS DNA |
| --- | --- |
| FCHS | ≤ 0.2 |
| SKPK | ≤ 0.2 |
| RMPF | ≤ 0.2 |
| RMIM | 0.324 |
| RMIC | 0.926 |
| RPPC | ≤ 0.2 |
| RSPC | 0.421 |
| RMIL | ≤ 0.2 |
| RCPC | 0.698 |
| RMPC | 0.725 |
| RMPP | ≤ 0.2 |
| EAKD | ≤ 0.2 |
| TVNA | ≤ 0.2 |
| CNTL | ≤ 0.2 |
| RLKS | 0.851 |
| RLVN | 0.4 |
| RLKN | 0.458 |
| RLVS | 1.03 |
| RLKD | ≤ 0.2 |
| RLVH | 0.223 |
| AHEK | ≤ 0.2 |
| MWPC | ≤ 0.2 |
| LAAP | ≤ 0.2 |
| QDYS | ≤ 0.2 |

| Variant | one-hybrid fitness for binding parS DNA |
| --- | --- |
| QTCI | ≤ 0.2 |
| PSAR | ≤ 0.2 |
| HTSF | ≤ 0.2 |
| AANC | ≤ 0.2 |
| RVIM | 0.261 |
| RVPR | ≤ 0.2 |
| RVPG | 0.691 |
| RVIG | 0.904 |
| RVIK | ≤ 0.2 |
| RVPQ | ≤ 0.2 |
| HAGS | ≤ 0.2 |
| VNPV | ≤ 0.2 |
| WRYW | ≤ 0.2 |
| TQTI | ≤ 0.2 |
| FACF | ≤ 0.2 |
| RMIN | 0.327 |
| RMPD | ≤ 0.2 |
| RMIS | 0.997 |
| RMPN | 0.262 |
| RMPS | 0.889 |
| RMID | ≤ 0.2 |
| FTGR | ≤ 0.2 |
| QRNV | ≤ 0.2 |
| PRGY | ≤ 0.2 |

| Variant | one-hybrid fitness for binding parS DNA |
| --- | --- |
| VCNT | ≤ 0.2 |
| KCVG | ≤ 0.2 |
| DLRC | ≤ 0.2 |
| PRLY | ≤ 0.2 |
| RWEG | 0.563 |
| RWEC | 0.556 |
| RWEN | ≤ 0.2 |
| RWEA | 0.301 |
| RWEI | ≤ 0.2 |
| RWEM | ≤ 0.2 |
| RWES | 0.712 |
| RWEK | ≤ 0.2 |
| RWEF | ≤ 0.2 |
| DQQE | ≤ 0.2 |
| CPRM | ≤ 0.2 |
| KRDI | ≤ 0.2 |
| DGLW | ≤ 0.2 |
| SLYE | ≤ 0.2 |
